Measured values taken from PubChem BioAssay (NCI).
The panel holds about 83,000 compounds, 20% with a hit somewhere; the sample as a whole holds those more often.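 Results are percent growth after 48 hours of single-concentration exposure. 100 means growth as in untreated cells, lower positive values show inhibition; negative values down to -100 show cell death.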 A number with no mark means an inactive call. The source made the active and inactive calls. Rule for the calls: active = growth percent below 10; inactive = the rest.

Columns and labels:
Assay in all cases: NCI-60 one-dose screen, 48 h (100 = growth as untreated, 0 = no growth, -100 = all killed)
Conditions in all cases: 10 µM unless noted
SR leukemia = test system: SR leukemia
RPMI-8226 leukemia = test system: RPMI-8226 leukemia
OVCAR-8 ovarian = test system: OVCAR-8 ovarian
OVCAR-5 ovarian = test system: OVCAR-5 ovarian
OVCAR-4 ovarian = test system: OVCAR-4 ovarian
SK-OV-3 ovarian = test system: SK-OV-3 ovarian
IGROV1 ovarian = test system: IGROV1 ovarian
OVCAR-3 ovarian = test system: OVCAR-3 ovarian
HS 578T breast = test system: HS 578T breast
NCI/ADR-RES ovarian = test system: NCI/ADR-RES ovarian
T-47D breast = test system: T-47D breast
BT-549 breast = test system: BT-549 breast
MDA-MB-435 melanoma = test system: MDA-MB-435 melanoma
SW-620 colon = test system: SW-620 colon
MCF7 breast = test system: MCF7 breast
HCT-116 colon = test system: HCT-116 colon
HCC-2998 colon = test system: HCC-2998 colon
KM12 colon = test system: KM12 colon

Row | SMILES | growth (SR leukemia) [%] | growth (RPMI-8226 leukemia) | growth (OVCAR-8 ovarian) | growth (OVCAR-5 ovarian) [%] | growth (OVCAR-4 ovarian) | growth (SK-OV-3 ovarian) [%] | growth (IGROV1 ovarian) [%] | growth (OVCAR-3 ovarian) | growth (HS 578T breast) [%] | growth (NCI/ADR-RES ovarian) | growth (T-47D breast) | growth (BT-549 breast) [%] | growth (MDA-MB-435 melanoma) | growth (SW-620 colon) [%] | growth (MCF7 breast) | growth (HCT-116 colon) | growth (HCC-2998 colon) | growth (KM12 colon)
1 | Nc1c(-c2nc3ccc(Br)cc3c(=O)[nH]2)nnn1-c1ccccc1 | 57.7 | 92.1% | 97.7% | 95.8 | 6.63% (active) | 112 | 90.3 | 80.2% | 91.8 | 80.9% | 78.3% | 63.1 | 72.2% | 88.1 | 78.7% | 48.2% | 80.6% | 61.6%
2 | Nc1nc(I)c2ncn(C3OC(CO)C(O)C3O)c2n1 (centres undefined) | 107 | 157% | 112% | 104 | 129% | 100 | 121 | 112% | 136 | 105% | 94.9% | 69.7 | 91.6% | 114 | 96.6% | 110% | 103% | 115%
3 | O=[N+]([O-])c1ccccc1C(O)Cc1ccc2ccccc2n1 (centres undefined) | 95.6 | 95.1% | 97.2% | 91.1 | 92.8% | 84.9 | 80.5 | 93.2% | 98.9 | 93% | 88.6% | 109 | 103% | 96.7 | 83.2% | 93% | 114% | 87.6%
4 | Nc1ccc(CCCCc2ccccc2)c(Cl)c1 | 92.7 | 85.4% | 94% | 96.7 | 84.4% | 98.7 | 87.2 | 94.3% | 93.7 | 104% | 89.9% | 91.9 | 99.1% | 92.3 | 98.6% | 92.6% | 113% | 101%
5 | O=[N+]([O-])c1ccc2[nH]cc(-c3c4ccsc4cc4[nH]c5ccc([N+](=O)[O-])cc5c34)c2c1 | 10.2 | 9.85% (active) | 7.43% (active) | 10.9 | 35.1% | 15.1 | 21.9 | -21.3% (active) | 26.6 | -14.1% (active) | 7.11% (active) | 24.7 | -27.6% (active) | 25 | 9.14% (active) | 2.78% (active) | 7.3% (active) | 3.79% (active)
6 | N#Cc1c(-c2ccc(C(F)(F)F)cc2)cc(N2CC(O)C2)n2c1nc1ccccc12 | 73.5 | 78.8% | 19.4% | 77.5 | -29.8% (active) | 18.8 | 60.9 | 48.4% | 17.8 | 38.3% | 36.1% | 37.9 | 83.7% | 82.8 | 81.6% | 55.4% | 95.6% | 74.2%
7 | COc1cc2oc3cc(C)oc(=O)c3c2cc1OC | 106 | 87.2% | 97.3% | 83.1 | 93.6% | 103 | 98.9 | 110% | 106 | 89.1% | 89.8% | 109 | 97.7% | 103 | 98% | 90.4% | 92.4% | 105%
8 | O=S(=O)(Cc1ccccc1)c1nc2ccccc2s1 | 17 | 20.4% | 88.8% | 102 | 63.7% | 101 | 61.1 | 79.2% | 96.2 | 96.5% | 76.4% | 35.8 | 49% | 26.3 | 30.5% | 9.47% (active) | 103% | 93%
